Test [1] concerns Sodium/Iodide Symporter (NIS), SLC5A5 (gene 6528). In words: CPHEA_Stoker_NIS_Inhibition_RAIU: CPHEA's Radioactive Iodide Uptake (RAIU) Assay for Sodium/Iodide Symporter (NIS) Inhibition, Stoker and Laws Labs (AID 2283841). A digest of the protocol:
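Iodide uptake read as CPM of intracellular 125I (final 329 pM) after 2 h room-temperature exposure in HEPES-buffered HBSS, pH 7.4. Human NIS-expressing HEK293T cells; six concentrations 0.001–100 uM, 0.5% DMSO, normalised to DMSO wells.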

A short description of test [2]: CPHEA_Stoker_NIS_Cytotoxicity: Cytotoxicity Assessment for CPHEA's Radioactive Iodide Uptake (RAIU) Assay for Sodium/Iodide Symporter (NIS) Inhibition, Stoker and Laws Labs (AID 2283897).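 As to AC50: active means loss of ATP signal versus DMSO meaning cytotoxicity.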 The gist of the method:
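CellTiter-Glo ATP luminescence gauged viability in HEK293T cells expressing human NIS after 2 h chemical exposure. Concentrations ran 0.001–100 uM in 0.5% DMSO; DMSO served as baseline for the loss-of-signal fit.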

Test [3] is described as follows: CEETOX_H295R_11DCORT_noMTC: CeeTox H295R High-throughput Steroidogenesis Assay for 11-Deoxycortisol (11DCORT), maximum tolerated concentration (MTC) filtered results only (AID 2283911; active = hit-call score of the fitted dose curve at least 0.9, where 1 is the maximum; inactive = score below 0.9). The conditions noted are these: actives raise or lower the signal. A digest of the protocol: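 HPLC-MS/MS read-out of 11-deoxycortisol after MTBE extraction of H295R medium. Cells: forskolin 10 uM pre-stimulation 48 h, chemical 48 h, 0.1% DMSO final. Bidirectional fit vs DMSO baseline; no MTC filtering.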

For test [4], the target named is zebrafish Thyroid Hormone Receptor alpha (TRa), thraa (gene 30670) (UniProt Q98867). In words: ATG_zfTRa_XSP2: Attagene TRANS-FACTORIAL Multi-Species (XSP1) HepG2 Assay for zebrafish Thyroid Hormone Receptor alpha (TRa) (AID 2283832).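 Also: actives raise zebrafish TRa-Gal4 reporter transcript above DMSO baseline.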 The gist of the method: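 HepG2 transiently transfected with GAL4-UAS reporter units and chimeric zebrafish TRa-Gal4; reporter mRNA quantified after 24 h dosing by RT-PCR, HpaI digestion and capillary electrophoresis fluorescence. Gain of signal vs DMSO; XSP2 medium contains 3 nM 6-alpha-fluorotestosterone, 1.5 nM norgestrel.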
Sequence of zebrafish Thyroid Hormone Receptor alpha (TRa), thraa (gene 30670) (Q98867 whole entry, looked up, the tested form may be a part): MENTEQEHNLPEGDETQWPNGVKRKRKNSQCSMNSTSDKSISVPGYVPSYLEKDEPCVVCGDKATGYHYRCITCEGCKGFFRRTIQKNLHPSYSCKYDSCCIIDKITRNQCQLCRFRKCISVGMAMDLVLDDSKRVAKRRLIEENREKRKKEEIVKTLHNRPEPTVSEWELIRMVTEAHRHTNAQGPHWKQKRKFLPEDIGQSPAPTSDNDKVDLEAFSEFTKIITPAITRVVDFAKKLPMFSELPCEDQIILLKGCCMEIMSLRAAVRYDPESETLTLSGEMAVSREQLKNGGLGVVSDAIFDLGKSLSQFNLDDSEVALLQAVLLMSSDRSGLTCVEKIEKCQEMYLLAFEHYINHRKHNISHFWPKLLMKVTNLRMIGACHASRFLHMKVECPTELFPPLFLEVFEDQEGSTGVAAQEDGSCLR

A short description of test [5]: ATG_M_61_XSP2: Attagene TRANS-FACTORIAL Multi-Species (XSP2) HepG2 Assay for M61 Transcription Factor (Internal Marker) (AID 2283835; active = hit-call score of the fitted dose curve at least 0.9, where 1 is the maximum; inactive = score below 0.9;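 also: active means a rise in signal above the DMSO baseline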). A digest of the protocol: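 HepG2 cells transiently transfected with multiple GAL4-UAS reporter units; 3 nM 6-alpha-fluorotestosterone and 1.5 nM norgestrel present to stimulate androgen receptor. After 24 h compound exposure, reporter mRNA measured by RT-PCR and capillary electrophoresis fluorescence, gain-of-signal versus DMSO baseline.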

Test [6] concerns the target zebrafish Thyroid Hormone Receptor beta (TRb), thrb (gene 30607) (UniProt Q9PVE4). In words: ATG_zfTRb_XSP2: Attagene TRANS-FACTORIAL Multi-Species (XSP1) HepG2 Assay for zebrafish Thyroid Hormone Receptor beta (TRb) (AID 2283836). A digest of the protocol:
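HepG2 cells transiently transfected with chimeric zebrafish TRb-GAL4 reporter units, dosed 24 h with 3 nM 6-alpha-fluorotestosterone and 1.5 nM norgestrel present. Reporter mRNA quantified by RT-PCR and capillary electrophoresis; gain fitted against DMSO.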

For test [7], the target named is human Thyroid hormone Receptor alpha (TRa), THRA (gene 7067) (UniProt P10827). Put plainly: ATG_hTRa_XSP2: Attagene TRANS-FACTORIAL Multi-Species (XSP2) HepG2 Assay for human Thyroid hormone Receptor alpha (TRa) (AID 2283838). As to the method: ATG_XSP2_multi-species_TRANS is a cell-based, multiplexed assay created by modifying the existing Attagene TRANS-FACTORIAL system to include a panel of nuclear receptors from some or all the following species: human (Homo sapiens), mouse (Mus musculus), frog (Xenopus laevis), zebrafish (Danio rerio), chicken (Gallus gallus), and turtle (Chrysemys picta). The ECOTOX-FACTORIAL format uses HepG2, a human liver cell line, with measurements taken at 24 hours after chemical dosing in a 24-well plate. Xsp2 included 3 nM 6-alpha-fluorotestosterone and 1.5 nM norgestrel to stimulate the androgen receptor.ATG_hTRa_XSP2 is one of 29 assay components measured or calculated from the ATG_XSP2_multi-species_TRANS assay. It is designed to make measurements of mRNA induction, a form of inducible reporter, as detected with fluorescence intensity signals by Reverse transcription polymerase chain reaction (RT-PCR) and Capillary electrophoresis technology.The assay endpoint ATG_hTRa_XSP2 was analyzed in the positive analysis fitting direction relative to DMSO as the negative control and baseline of activity. […] Furthermore, this assay endpoint can be referred to as a primary readout, because this assay has produced multiple assay endpoints where this one serves a reporter gene function. […]
Sequence of human Thyroid hormone Receptor alpha (TRa), THRA (gene 7067) (P10827 whole entry, looked up): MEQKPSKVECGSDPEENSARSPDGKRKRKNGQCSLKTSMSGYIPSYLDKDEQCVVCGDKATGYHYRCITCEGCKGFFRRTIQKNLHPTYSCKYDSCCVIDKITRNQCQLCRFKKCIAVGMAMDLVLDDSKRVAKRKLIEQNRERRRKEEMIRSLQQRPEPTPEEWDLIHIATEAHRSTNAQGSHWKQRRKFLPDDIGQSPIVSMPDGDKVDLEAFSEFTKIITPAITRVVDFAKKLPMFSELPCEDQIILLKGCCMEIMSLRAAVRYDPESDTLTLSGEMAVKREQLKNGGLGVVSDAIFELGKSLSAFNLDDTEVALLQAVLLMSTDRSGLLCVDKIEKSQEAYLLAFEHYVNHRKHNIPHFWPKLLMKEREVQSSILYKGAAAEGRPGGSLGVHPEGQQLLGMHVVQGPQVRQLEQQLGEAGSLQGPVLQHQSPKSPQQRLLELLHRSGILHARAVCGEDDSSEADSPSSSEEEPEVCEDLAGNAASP

Test [8] deals with turtle Thyroid Hormone Receptor, alpha (TRa), gene 101949057. Put plainly: ATG_trTRa_XSP2: Attagene TRANS-FACTORIAL Multi-Species (XSP1) HepG2 Assay for turtle Thyroid Hormone Receptor, alpha (TRa) (AID 2283834).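 Also: hits raise reporter mRNA over the DMSO baseline so AC50 marks activators.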 The gist of the method:
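HepG2 cells transiently transfected with multiplexed GAL4-UAS reporter units expressing chimeric NR-Gal4 proteins were dosed for 24 hours. Reporter mRNA was quantified by RT-PCR with 6-FAM labelling and capillary electrophoresis, gain of signal scored against DMSO.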

The target in test [9] is frog Thyroid hormone Receptor alpha (TRa), thra-a (gene 397942) (UniProt P15204). Put plainly: ATG_frTRa_XSP2: Attagene TRANS-FACTORIAL Multi-Species (XSP2) HepG2 Assay for frog Thyroid hormone Receptor alpha (TRa) (AID 2283839). A digest of the protocol: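 HepG2 cells transiently transfected with multiplexed GAL4-UAS reporter units expressing chimeric frog TRα-Gal4; reporter mRNA read 24 h after dosing by RT-PCR, FAM-labelled primer extension, HpaI digest and capillary electrophoresis. Gain of signal fitted versus DMSO.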
Sequence of frog Thyroid hormone Receptor alpha (TRa), thra-a (gene 397942) (P15204 whole entry, looked up, the tested form may be a part): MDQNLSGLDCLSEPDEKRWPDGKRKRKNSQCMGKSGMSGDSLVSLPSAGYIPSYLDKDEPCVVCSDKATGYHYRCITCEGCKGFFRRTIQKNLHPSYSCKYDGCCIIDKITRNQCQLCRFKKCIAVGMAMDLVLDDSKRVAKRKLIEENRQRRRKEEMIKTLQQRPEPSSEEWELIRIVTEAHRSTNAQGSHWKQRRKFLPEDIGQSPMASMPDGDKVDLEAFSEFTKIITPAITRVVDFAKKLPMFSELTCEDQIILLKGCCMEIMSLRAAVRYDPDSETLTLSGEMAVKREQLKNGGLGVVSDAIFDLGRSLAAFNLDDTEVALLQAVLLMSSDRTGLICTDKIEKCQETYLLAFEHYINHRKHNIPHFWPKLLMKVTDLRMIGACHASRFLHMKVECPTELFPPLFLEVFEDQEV

Test [10] has as its target human Thyroid hormone Receptor beta (TRb), THRB (gene 7068) (UniProt P10828). Put plainly: ATG_hTRb_XSP2: Attagene TRANS-FACTORIAL Multi-Species (XSP2) HepG2 Assay for human Thyroid hormone Receptor beta (TRb) (AID 2283840).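 Also: actives raise reporter mRNA so potency reflects agonist-like gain of signal.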 A digest of the protocol: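 HepG2 cells were transiently transfected with GAL4-UAS multiplexed reporter units expressing chimeric NR-Gal4 proteins, dosed 24 h; reporter mRNA was quantified by RT-PCR, fluorescent labeling, HpaI digestion and capillary electrophoresis, fitted for gain of signal versus DMSO.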

Records with an inconclusive call do not appear. Calls of active or inactive are those of the source. The calls were made as follows, unless noted: active = hit-call score of the fitted dose curve at least 0.9, where 1 is the maximum; inconclusive = response in the unintended direction; inactive = score below 0.9.

In PubChem BioAssay (EPA / NIEHS) one finds AC50 and outcome data, which are given here for 30 compounds.

Sequence of zebrafish Thyroid Hormone Receptor beta (TRb), thrb (gene 30607) (Q9PVE4 whole entry, looked up, the tested form may be a part): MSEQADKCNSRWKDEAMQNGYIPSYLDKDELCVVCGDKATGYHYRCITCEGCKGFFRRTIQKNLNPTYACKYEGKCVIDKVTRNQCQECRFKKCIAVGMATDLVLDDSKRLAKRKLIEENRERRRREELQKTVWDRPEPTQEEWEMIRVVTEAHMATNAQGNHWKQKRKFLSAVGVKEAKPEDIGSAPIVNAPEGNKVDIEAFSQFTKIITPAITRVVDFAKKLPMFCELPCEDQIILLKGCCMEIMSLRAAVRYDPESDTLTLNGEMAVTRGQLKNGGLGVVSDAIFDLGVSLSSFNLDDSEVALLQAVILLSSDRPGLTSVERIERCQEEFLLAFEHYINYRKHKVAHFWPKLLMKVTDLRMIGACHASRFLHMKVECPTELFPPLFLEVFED
Sequence of human Thyroid hormone Receptor beta (TRb), THRB (gene 7068) (P10828 whole entry, looked up, the tested form may be a part): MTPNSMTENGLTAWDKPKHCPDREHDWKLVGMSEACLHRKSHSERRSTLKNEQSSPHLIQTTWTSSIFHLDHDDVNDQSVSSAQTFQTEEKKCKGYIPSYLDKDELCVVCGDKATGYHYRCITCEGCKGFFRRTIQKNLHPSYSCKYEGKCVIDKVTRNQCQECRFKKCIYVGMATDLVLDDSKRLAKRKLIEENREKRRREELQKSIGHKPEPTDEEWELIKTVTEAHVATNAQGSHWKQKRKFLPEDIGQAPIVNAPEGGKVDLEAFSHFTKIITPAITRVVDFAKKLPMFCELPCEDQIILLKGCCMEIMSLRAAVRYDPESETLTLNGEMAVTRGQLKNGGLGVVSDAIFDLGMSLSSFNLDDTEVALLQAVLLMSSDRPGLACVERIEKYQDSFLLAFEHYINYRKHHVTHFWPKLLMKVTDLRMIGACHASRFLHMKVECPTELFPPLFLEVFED

The term AC50 denotes the concentration at which the activity in the assay is half-maximal. As to `CCN=C1C=CC(=C(c2ccc(N(CC)CC)cc2)c2ccc(N(CC)CC)cc2)c2ccccc21`, the results for the AC50 in test [1] and in [2] were 0.553 µM (active) and 10 µM (active), respectively.

Consider `CCN=c1cc2oc3cc(NCC)c(C)cc3c(-c3ccccc3C(=O)OCC)c-2cc1C`, for which the AC50 is 3.23 µM (active) in test [1] and 30.8 µM (active) in test [2]. `COCCOCCC[Si](C)(O[Si](C)(C)C)O[Si](C)(C)C`: the AC50 in test [1] was 19.4 µM (active). For the same compound, the result in test [2] was inactive. In the same order, the values of `CCCCCCCCCCCCC[N+](C)(C)Cc1ccccc1` are 11.2 µM (active) and “inactive”. Take `OCCCC(F)(F)C(F)(F)C(F)(F)C(F)(F)C(F)(F)C(F)(F)C(F)(F)C(F)(F)F`: in [1], the result was inactive. Regarding `CCCCCCCCCc1ccc(OCCO)cc1`, the results for the AC50 in test [1] and in test [2] were 7.03 µM (active) and 24.3 µM (active), respectively. For `CC(C)Nc1ccc(NC(C)C)c2c1C(=O)c1ccccc1C2=O`, the outcome in test [1] was inactive. For the same compound, in test [2], the AC50 is 15.3 µM (active). In the case of `C=CC(=O)OCC(F)(F)C(F)(F)C(F)(F)COC(=O)C=C`, the outcome in test [1] was inactive.

Consider `OCC(F)(F)C(F)(F)C(F)(F)C(F)(F)C(F)(F)C(F)(F)CO`, for which, in [1], the result was inactive. As for `O=S(=O)(Cl)C(F)(F)C(F)(F)C(F)(F)C(F)(F)C(F)(F)C(F)(F)C(F)(F)C(F)(F)F`, the AC50 in [1] is 16.9 µM (active). In the case of `CCCCCCCCCCCCCC[P+](CCCC)(CCCC)CCCC`, the AC50 was 9.92 µM (active) in test [1] and 15.9 µM (active) in test [2]. As for `Nc1c(Br)cc([N+](=O)[O-])cc1Br`, the compound was classed as inactive in test [3]. As to `O=C(F)C1(F)C(F)(F)C(F)(F)C(F)(F)C(F)(F)C1(F)F`, in test [1], the result was inactive. With `O=C(c1ccccc1)c1ccc(O)cc1O`, the compound was classed as inactive in test [4], in test [5], in test [6], in test [7], in test [1] and in test [2]. As for `CCCCCCCCn1sc(Cl)c(Cl)c1=O`, the half-maximal activity concentration (AC50) in test [1] was 9.92 µM (active). Also, in [2], the outcome was inactive. Take `CCCCCCCC/C=C\CCCCCCCC(=O)N(C)CC(=O)O`: the result in test [2] was inactive.

For the compound `O=S(=O)(OCC(F)(F)F)C(F)(F)C(F)(F)C(F)(F)C(F)(F)F`, in [1], the result was inactive.

`CCc1cc(Cc2cc(CC)c(N)c(CC)c2)cc(CC)c1N`: the half-maximal activity concentration (AC50) in test [1] is 20 µM (active). Moreover, in test [2], the outcome was inactive. For the compound `OCCCCC(F)(F)C(F)(F)C(F)(F)C(F)(F)F`, the result in test [1] was inactive. Still for that read-out and setting: in the case of `OCC(O)CC(F)(F)C(F)(F)C(F)(F)C(F)(F)C(F)(F)C(F)(F)C(F)(F)C(F)(F)F` (stereo not drawn) it was “inactive”; in that of `C=CC(=O)OCCC(F)(F)C(F)(F)C(F)(F)C(F)(F)F`, “inactive”. As to `O=C1C=CC(=O)N1c1ccccc1`, the values for the AC50 in test [1] and in [2] were 9.92 µM (active) and 81.6 µM (active), respectively. For the compound `CC(C)(C)c1cc(CCC(=O)NCCCCCCNC(=O)CCc2cc(C(C)(C)C)c(O)c(C(C)(C)C)c2)cc(C(C)(C)C)c1O`, the outcome in test [3] was inactive. Regarding `CCN(CCO)S(=O)(=O)C(F)(F)C(F)(F)C(F)(F)C(F)(F)C(F)(F)C(F)(F)C(F)(F)C(F)(F)F`, the result in test [1] was inactive. Consider `OCC(F)(F)C(F)(F)C(F)(F)C(F)(F)C(F)(F)C(F)(F)C(F)(F)C(F)(F)CO`, for which, in test [1], the AC50 was 18.3 µM (active).

With `FC(F)(F)C(F)(F)C(F)(F)C(F)(F)C(F)(F)C(F)(F)C(F)(F)CCI`, in test [1], the concentration at half-maximal activity (AC50) is 3.31 µM (active).

Take `C[C@]12CC[C@H]3C(=CCc4cc(O)ccc43)[C@@H]1CCC2=O`: the compound was called inactive in test [8], in test [5], in test [6], in test [7], in test [9] and in [10]. Moreover, the outcome in test [1] and in [2] was inactive. As for `CCC(Cc1c(I)cc(I)c(N)c1I)C(=O)O` (stereo not drawn), the outcome in test [1] and in [2] was inactive. With `O=C(O)CCC(F)(F)C(F)(F)C(F)(F)C(F)(F)C(F)(F)C(F)(F)C(F)(F)F`, in test [1], the result was inactive.

As for `NS(=O)(=O)C(F)(F)C(F)(F)C(F)(F)C(F)(F)C(F)(F)C(F)(F)F`, the result in [1] was inactive.
